In the library only some 5.2% were active in any assay of this set; here they are far more common.
SMARCA2 act: activators of SMARCA2 function; activation, % at 9.1 µM; MG213 cells, MMTV-luciferase reporter, dexamethasone, overnight; actives 1% (n = 370,000); in the data active means activation above about 7.8%;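 further: 0% = vehicle wells and 100% = reference activator wells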
SKN-1 inh: C. elegans SKN-1 inhibition; C. elegans VP596 Pgst-4::GFP/RFP ratio, acrylamide-induced, 24 h; inhibition, % at 21.8 µM; actives 0.49% (n = 360,000);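 active means interference check ratio from 0.5 to 1.5 plus GFP to RFP signal ratio inhibition reaching or exceeding a fixed threshold, cut at about 30% in these data, passing the limit was not always enough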
Vif imaging: inhibitors of HIV Vif; actives 0.35% (n = 340,000); HEK293T cells, Vif self-association by quenched fluorescence, imaging, 24 h; inhibition, % at 7.49 µM; in the data active means inhibition above about 50%, passing the limit was not always enough
NadD inh: blocks S. aureus nicotinate mononucleotide adenylyltransferase. purified NadD enzyme, colorimetric absorbance read-out. inhibition, % at 20 µM. actives 0.78% (n = 360,000). AID 602399; in the data active means inhibition above about 26%
NR3A LBD binder: modulators (binders) of human NR3A ligand-binding domain | Tm shift relative to glycine control, % at 25 µM | NR3A LBD differential scanning fluorimetry, Tm shift; 0% = protein alone, 100% = glycine-bound protein | actives 2.5% (n = 340,000);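 active means melting temperature shift of at least 10% of the positive control shift, at one fixed dose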
esBAF inh: blocks esBAF chromatin remodeling in mouse ES cells; Bmi1-luciferase knock-in reporter, 24 h; 100% = twice the neutral-well signal; reporter increase, % at 12.5 µM; actives 2% (n = 350,000); AID 602393; in the data active means activation above about 40%;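 further: 0% = median of the plate's neutral control wells and 100% = double that signal; a rise in the Bmi1 reporter signal indicates esBAF inhibition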
Active calls of the source: *; ? = inconclusive; . = not tested or not shown.

SMILES	SMARCA2 act	SKN-1 inh	Vif imaging	NadD inh	NR3A LBD binder	esBAF inh
CCN(CC)S(=O)(=O)c1cccc(C(=O)N/N=C2\CC(=O)CC(C)(C)C2)c1	-3.8	-11.2	-1.9	-1.1	-2.0	.
COc1ccccc1C(=O)COC(=O)c1cccs1	5.4	-4.1	-16.5	-3.3	1.1	80.9*
CN(C)Cc1cn(CC[C@H]2CC[C@@H](NC(=O)Nc3ccccc3F)[C@H](CO)O2)nn1	.	.	.	.	.	1.9
c1ccc(-c2csc3ncnc(N4CCOCC4)c23)cc1	0.3	4.1	3.7	5.9	-2.4	.
Cc1nc(NC(=O)COc2ccc(Cl)cc2)sc1C(=O)N(C)C	-1.2	.	.	.	.	.
Oc1ccc(/C=N/Nc2ncc(Br)cn2)c(O)c1	1.2	-1.7	-9.9	0.9	31.1*	-14.7
COc1cc(/C=C2\SC(=O)N(c3ccc(Cl)cc3)C2=O)cc([N+](=O)[O-])c1O	1.2	10.6	-3.4	59.6*	13.8*	.
N#CCSc1nnc(CNc2cccc(Cl)c2)o1	-0.8	-3.7	4.5	-1.7	14.2*	-1.4
COc1ccc(CNC(=O)C[C@H]2C[C@@H]3c4cc(NS(=O)(=O)c5ccc(F)cc5)ccc4O[C@@H]3[C@@H](CO)O2)cc1	.	.	.	.	.	7.9
O=C(COC(=O)[C@H](Cc1c[nH]c2ccccc12)NC(=O)c1ccc(Cl)cc1)Nc1ccc2c(c1)OCO2	-0.3	4.9	3.4	3.5	19.7*	?
CCOC(=O)c1c(C)[nH]c2c1cc(O)c1ccccc12	2.7	12.6	20.6	12.8	-9.6	62.4*
C[C@@H]1CN([C@H](C)CO)S(=O)(=O)c2ccc(C#C[C@@H](C)O)cc2O[C@H]1CN(C)C(=O)Nc1ccccc1	.	.	.	.	.	-2.7
O=C1[C@H]2[C@@H](c3ccc(F)cc3)N3C(=O)N(c4ccccc4)C(=O)[C@@]3(Cc3ccc(Cl)cc3)[C@H]2C(=O)N1C1CCCCC1	1.2	5.3	5.0	10.4	1.6	3.2
COc1ccccc1-c1c(C(F)(F)F)oc2cc(OC(=O)c3ccc([N+](=O)[O-])cc3)ccc2c1=O	1.4	0.9	-8.4	1.0	0.7	66.7*
CC(=O)c1ccc(OC(=O)Oc2ccc(C(C)=O)cc2)cc1	-2.7	-2.6	-2.4	-1.1	0.0	.
C[C@@H]1CN([C@@H](C)CO)C(=O)c2cc(C#CC3(O)CCCC3)cnc2O[C@@H]1CN(C)C	.	.	.	.	.	0.7
COc1ccc2oc(C(=O)OCC(=O)N3CCC(C)CC3)c(C)c2c1	-2.4	9.4	2.2	-3.5	0.1	-11.3
O=C(C[C@H]1C[C@H]2c3cc(NC(=O)C4CCC4)ccc3O[C@H]2[C@@H](CO)O1)NCc1ccccc1	.	.	.	.	.	2.7
Cc1ccc(S(=O)(=O)Nc2ccc3c(c2)C(=O)N([C@@H](C)CO)C[C@H](C)[C@H](CN(C)C(=O)Nc2cccc4ccccc24)OCCCC[C@H](C)O3)cc1	.	.	.	.	.	8.0
Cc1ccc(NC(=S)NC(=O)c2cccs2)cc1F	5.4	-2.5	-1.6	-2.8	0.6	81.2*
CCOC(=O)c1c(-c2ccc(-c3ccccc3)cc2)csc1NC(=O)CNCCN(C)C	5.7	52.0*	-2.2	-4.2	.	-17.9
COc1ccc([C@H]2CC(=O)C=C(c3cc4ccccc4s3)C2)cc1	0.3	-7.6	50.6*	-3.0	-5.9	35.3
CC(C)NC(=O)N(C)C[C@@H]1Oc2ncc(C#CCN(C)C)cc2C(=O)N([C@H](C)CO)C[C@@H]1C	.	.	.	.	.	-0.8
COCCN(CCOC)c1ncnc2c1cnn2-c1ccc(Cl)cc1	-1.9	10.3	.	0.5	1.9	16.7
C/C(N)=C(/C#N)C(=O)COC(=O)c1cc(C)n(-c2ccc(F)cc2)c1C	3.8	9.8	-2.0	-3.7	6.8	67.5*
SMILES	SMARCA2 act	SKN-1 inh	Vif imaging	NadD inh	NR3A LBD binder	esBAF inh
CCCc1ccc(OC(=O)c2cccs2)cc1	-1.3	-2.0	?	-4.2	0.6	-5.3
COc1ccc(-c2nc(-c3cccs3)no2)cc1	-4.3	38.2*	-3.5	-10.2	0.5	.
COc1ccccc1-c1ccc2c(c1)O[C@@H](CN(C)CC1CCOCC1)[C@H](C)CN([C@H](C)CO)S2(=O)=O	.	.	.	.	.	-2.1
Cc1ccc(S(=O)(=O)N(C)C[C@H]2Oc3ccc(NS(=O)(=O)c4ccc(F)cc4)cc3CC(=O)N([C@H](C)CO)C[C@H]2C)cc1	.	.	.	.	.	0.0
O=C(NCC1CC1)[C@@H]1[C@@H](CO)[C@@H]2Cn3c(ccc(-c4cccc(F)c4)c3=O)[C@@H]2N1CC1CCOCC1	.	.	.	.	.	-1.7
CN(C(=O)C1CCCO1)C1CCS(=O)(=O)C1 (stereo not given)	1.7	-6.3	1.1	-1.5	14.1*	.
COc1cccc(C2Nc3ccc4ccccc4c3C3=C2C(=O)CC(C)(C)C3)c1OCC(=O)O (stereo not given)	1.4	35.2*	7.3	9.5	0.2	0.1
C[C@H](CO)N1C[C@H](C)[C@@H](CN(C)S(=O)(=O)c2ccc(F)cc2)Oc2ncc(/C=C/c3ccccc3)cc2C1=O	.	.	.	.	.	-9.9
c1ccc(-c2ccc3ncccc3n2)cc1	-0.2	8.4	.	-2.5	.	31.9
C[C@@H]1CN([C@@H](C)CO)C(=O)c2cc(NC(=O)CCC(F)(F)F)ccc2O[C@H]1CN(C)Cc1ccncc1	.	.	.	.	.	-1.2
O=C(COc1ccccc1)Nc1cccc(-c2nc3cc4ccccc4cc3[nH]2)c1	2.4	1.9	1.9	21.1	25.9*	6.5
CCOc1ccc(C2=Nc3ccc(Br)cc3C(c3ccc(N4CCOCC4)cc3)=NN2)cc1	0.7	-0.8	-1.8	19.5	-3.1	.
COc1ccc(-c2nnc(SCc3nc4ccccc4c(=O)[nH]3)o2)cc1	2.0	2.2	52.1*	-4.7	0.5	11.0
O=C(Nc1cccc(Cl)c1)Nc1nc(-c2ccccc2)cs1	-2.6	9.7	-17.4	4.6	30.8*	.
O=C(/C=C/c1ccccc1)Nc1ccc(CN2CCOCC2)cc1	-1.5	64.7*	.	-1.5	6.0	.
Oc1c(N=Nc2nn[nH]n2)ccc2ccccc12	1.2	53.5*	2.8	15.5	.	.
O=C(Nc1ccc(OC(F)F)cc1)Nc1cccc(C(F)(F)F)c1	-14.1	-2.7	-9.6	-3.2	38.9*	-4.0
COc1ccc(/C=N/NC(=O)c2[nH]nc3c2CCc2ccccc2-3)cc1OC	-1.4	15.2	7.2	8.3	33.6*	.
Clc1cccc(NCc2cn3cccnc3n2)c1	3.7	-2.3	-9.1	-1.6	10.9*	19.5
COc1cc(/C=N/NC(=S)NC2CC3CC2C2C=CCC32)ccc1O (stereo not given)	5.4	-3.4	22.7	-0.4	4.5	47.8*
COc1ccc(NC(=O)COc2ccc(-n3cnnn3)cc2)cc1OC	-2.1	6.8	-15.0	-2.4	11.5*	-0.7
CCCC(=O)Nc1nc(-c2ccc3c(c2)OCCO3)cs1	6.0	3.5	-14.7	-3.1	-0.9	32.7
O=C(Nc1ccccc1)N1CCCC(c2nc(-c3ccc(F)cc3)no2)C1 (stereo not given)	-2.2	-6.7	0.1	-3.2	1.8	22.3

Bioassay records: PubChem, several laboratories
